Source: PubChem BioAssay AID1347426 (Functional Genomics Laboratory (NCATS/FGL), 2020)
Screen size: about 31,000 sequences; about 1,400 (4.5%) were called active.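 The calls were made as follows: active = median seed-adjusted z-score above 1 or below -1; inactive = the rest.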 Many of the other results were omitted from the sample, so actives are more common in it than they were.

assay: Novel Modifiers of Survival Motor Neuron (SMN) Protein: Gene Identification via Genome-wide siRNA Screen; conditions: HEK293T SMN2-luciferase reporter, siRNA knockdown, 72 h; actives lie on both sides;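 also: luminescence tracks full-length SMN protein made from the SMN2 reporter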
Method in brief: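 siRNA screen, 10418 genes ×3 siRNAs; 1 pmol/well, lipid reverse transfection into HEK293T SMN2-luc reporter line. 72 h, 37 °C, 5% CO2; ONE-Glo readout. Data: neg-ctrl normalized, log10, MAD; hit = MAD >1.0 or < -1.0.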

Sequence | median seed-adjusted z-score
GGAACUGUUUAUAAGGGUATT against RAF1 | 0 (inactive)
CGACAGGGUAUCCAACUAATT against WASL | 0.143 (inactive)
AGCACAAGGUGGAACCGGUTT against CYGB | -0.34 (inactive)
GGAUACCCAAUGCAAAUUATT against MMP16 | 0.144 (inactive)
GGGCACGGGUGAUAUGAAUTT against CTDP1 | -2.29 (active)
GAAAGAAAUCAACUGAUGATT against FBP1 | -0.221 (inactive)
GGACCUACGUUGCAGUUCATT against SUZ12 | -1.65 (active)
GGUGGUCUCUUUAUAAUGATT against PHAX | -0.0716 (inactive)
CAAGUUCUAUCACUCCUUUTT against IRX2 | -0.409 (inactive)
GUAGCAGGGCUGAACCCAUTT against ZMAT5 | 0.292 (inactive)
GAGUUGAAAAUGACAAUGATT against CLSTN1 | 0.0811 (inactive)
GAAACAUCAUUUUUGCGAATT against THBS4 | -0.28 (inactive)
CGUUAUGCCUGGUCUCCUATT against SPPL3 | 0.652 (inactive)
GCAGGUAGCUCAUAUGUUUTT against WDR31 | 0.796 (inactive)
CGUGGGAUGCUCAAAGAUATT against EZR | 0.0344 (inactive)
GAAGAAUAGUGAUGCUCGATT against GRIA1 | 0.927 (inactive)
GGAGCGAAAUGUUCAGGUUTT against PSPH | -0.518 (inactive)
GCCGAAUUGUUUCUAGUUATT against PIN1 | 0.156 (inactive)
CGAAGUUCAUAGACGAGAUTT against PPP1R2 | 0.208 (inactive)
GAAACCAUCCAAUCCAAGATT against TXNDC2 | -1.29 (active)
CAGGUCGACUGAUAGAUCATT against DDX42 | -2.13 (active)
GGCAUCCGCUUGUACUACATT against DBH | 0.337 (inactive)

Sequence | median seed-adjusted z-score
CCCUCACUAUCACGGUUAATT against ATP6V1B2 | 0.24 (inactive)
AGCUGGGCUUUAUCGUGGATT against P2RX2 | 0.0454 (inactive)
GCUUCUGAAAUGAACCGAATT against DDHD2 | 0.447 (inactive)
GGAUCACUCUAACAUCGGATT against PDE1C | 0.157 (inactive)
CACCUACUGUGAUGACAGATT against EPAS1 | -0.166 (inactive)
GCAUGUUAUUGAAUUAUCATT against TM9SF2 | 1.09 (active)
CGAGUUUGAUGAAAGAGGATT against NT5E | 0.199 (inactive)
GAGUUUAAUCUGAUUGAUATT against MOBKL1B | 0.31 (inactive)
GUUUGUAGGUCGUCAGAAATT against NDUFS6 | -0.0128 (inactive)
CAACGGAAGUGCUACUACUTT against FCER2 | -1.75 (active)
GAAGCUACGUUGACUAUUUTT against HRC | 1.06 (active)
CGAUUAGAAAUCAACAUGATT against MLKL | 0 (inactive)
GGAGCCUUGUUGAUCCUUATT against FRAP1 | -1.02 (active)
GAGCAUUUGUGCGCAAGUUTT against NRP2 | 0.477 (inactive)
CCCUUGAAGGCAAAGAUCATT against OPRK1 | -1.08 (active)
GGGAGACGGUAGAAUCAGATT against ATP13A4 | -1.09 (active)
CCAGGUCCAUGGAAAGAAATT against NEIL2 | -0.256 (inactive)
UGCUGACUUUUAACCCACATT against CDK4 | 0.346 (inactive)
AGAAAGGUUUUACUACAAUTT against POLR2C | -2.95 (active)
CCAUUGAAGAGGCUAUGAATT against SPAG7 | 0.263 (inactive)
GCAACCCACCAAUAACUAATT against ADAM29 | 0.904 (inactive)
GAUCCACCUGAGACAGAAATT against EGR2 | -0.37 (inactive)

Sequence | median seed-adjusted z-score
CAAAAUCCUUUGUGAGUAATT against GPR174 | -0.324 (inactive)
ACAGUCUUGUGAUCAGAAATT against UHRF1 | 0.231 (inactive)
GGAACGAGGCAGAUAUGGATT against NMNAT2 | -1.58 (active)
GUAUCAGAAUGAGAGUUCUTT against ACP2 | -0.00569 (inactive)
GGAACAAAGACUAAAAACATT against TUBB6 | 0.63 (inactive)
GGAAGUAAAUGUUGUUUUATT against CCL11 | -0.221 (inactive)
GGAUGACUACAGGCAAGAATT against GPA33 | 0.138 (inactive)
CUGCUAGUCUGUCUCCAAATT against SPINK7 | -0.409 (inactive)
GUAUAUCAGUUCCAGUUUATT against RANBP3 | -0.211 (inactive)
GCUCAGAUAAAGUACAGAATT against GGCX | -0.362 (inactive)
GGCCUUACCCUAAAUCGAATT against RARB | 0.409 (inactive)
GCAACUACGUUGACUUCUATT against CTNND2 | -0.0491 (inactive)
GGAAGGCAUUACUCACUUATT against SIRT3 | -0.341 (inactive)
CAACAAUCCUAUAAUUCCATT against UBE2Q2 | 0.146 (inactive)
GAUUUUAGCACUACAACAATT against ZNF664 | 1.08 (active)
GCACUAUAUGAAUACGCAATT against AUP1 | 0.305 (inactive)
CCAUCGGACUGACAGUGAATT against COPZ1 | -1.02 (active)
GGGUGGACGUGGAUACUUATT against NFE2L1 | 0.689 (inactive)
AGUUCCCUUUGUAACCAUATT against ZNF669 | 0.175 (inactive)
CCAUCACCCGUGAAGAGAATT against CRYAB | 0.354 (inactive)
CCAUGAAUUCUUACUUUUATT against VAC14 | 0.0825 (inactive)
AGCCUGUGAUGACUACAGATT against MGP | -0.0854 (inactive)

Sequence | median seed-adjusted z-score
GCAACACCAUCGUCUGUGATT against P2RY13 | -0.0427 (inactive)
CAGUGUUAAUGACCGAAGATT against EIF4G1 | -0.978 (inactive)
CCGUCACCAUCCUCAUCUATT against PORCN | 0.214 (inactive)
GUUCCUCACUUAUCGCUAUTT against ADAMTSL3 | -0.0419 (inactive)
GGCUUUGCUUAAGUUCAAATT against LPCAT4 | 0.338 (inactive)
GAAACGAACUGGGCAGUAUTT against FGF2 | 0.0208 (inactive)
GUUACGACCUGGAAGAUUATT against SPATA5L1 | 0.252 (inactive)
GAAUCUCUGUAGCCGAUGATT against CPA1 | -0.187 (inactive)
GGUCAAAUCAGCAAAGGUUTT against RNF25 | -0.0826 (inactive)
GCUCUUUGCCGUUUCUAAUTT against SLC29A2 | -0.0569 (inactive)
GAUCCGUUCUGAUUAGUGATT against EZH1 | 0.268 (inactive)
UGGACAACUUUGUACCUAATT against EBP | 0.017 (inactive)
GCAGUUAACACUCAAGGAATT against MKKS | 1.03 (active)
GAGUGUAUGUGAUCAUCGATT against PRKCE | 0.568 (inactive)
GGAUUAUGAAGAAUGGAAATT against ORC6L | 0 (inactive)
AGGCCGCUGUGGACAUCAATT against CASKIN1 | 0.555 (inactive)
CAGCUACGGAAGAACCUGATT against PHF21A | 0.179 (inactive)
GAACUUUGAUGACGAGUGATT against RAD23A | -1.13 (active)
GGCUAGUACUGACAGAUGATT against CREB3 | 0.0509 (inactive)
GGGCUGCAAGUGGAAUUCATT against NR1H3 | 0.426 (inactive)
GCACCUCACCCAUCAAUGATT against RERE | 0.129 (inactive)
GCAUUGGUCUAGAGCUUUATT against SCPEP1 | -0.99 (inactive)

Sequence | median seed-adjusted z-score
CAUCCGACAUUGAAGUUGATT against B2M | -0.367 (inactive)
AGUCUGUCCGAGUACUUCATT against LFNG | -0.13 (inactive)
GAAACAAACUUAUAGUGAUTT against WBP5 | 0.452 (inactive)
AGAGCAUUGGGUACACCAATT against COL6A2 | 0.0119 (inactive)
GGAGGGUUUUCACGAUGAATT against AP2B1 | -0.214 (inactive)
GUGUGAGGGUUGAACUCAATT against EGLN1 | 2.05 (active)
CCAUCAUCGACACACCCAATT against PRSS27 | 1.03 (active)
GAAUAUUCUUGCAGAGUUUTT against WFDC5 | 0 (inactive)
GGAAACCUCUGGACCUCUATT against ARID1A | -1.14 (active)
GUAGCACAGAGGAUUAAAATT against TTC33 | 0.104 (inactive)
GUCCUUUAACUGAAGCUUUTT against NDUFB9 | -0.982 (inactive)
CAUCCUCAUUUGAAACCGUTT against CREBL1 | -0.348 (inactive)
GAUCUACACUUGGAUGGAUTT against SAP18 | 2.14 (active)
AGGUGAUGCAGGACAGAAATT against COL18A1 | -0.441 (inactive)
CAAUGAAUUUUUCCGAAGATT against ITGA10 | 0.378 (inactive)
GGUUGAUGCAGACAACAAATT against LGTN | 0.491 (inactive)
CCGCAUAGCUCAUAGGAUATT against SMARCA2 | -0.458 (inactive)
GCAGCACGAAGGAUACUGATT against ABCA4 | -1.09 (active)
GGAGGUUAAAGUGAAGAUUTT against MORF4L2 | 0.389 (inactive)
GAAUGAUGUUGACAUGAGUTT against SSR1 | -0.434 (inactive)
ACCUGAGUGUGAACCUCUATT against GDPD5 | -0.0618 (inactive)
